From PubChem BioAssay AID602143 (Vanderbilt Specialized Chemistry Center, 2011)
Values without a mark were called inactive. The source made the active and inactive calls. Cut-off read from the data, not from the text of the source: active = remaining activity below about 50%; inactive = the rest.

What follows are compounds tested against Phospholipase D2 (Homo sapiens) (UniProt O14939) (assay: PLD2 inhibitors in cells, cell-based, HEK293, single concentration (AID 602143;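 note: tested at 200 nM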)). Details: HEK293 cellular PLD2 activity, percent of control; active compounds read low.
Phospholipase D2 (Homo sapiens), sequence (O14939 whole entry, looked up): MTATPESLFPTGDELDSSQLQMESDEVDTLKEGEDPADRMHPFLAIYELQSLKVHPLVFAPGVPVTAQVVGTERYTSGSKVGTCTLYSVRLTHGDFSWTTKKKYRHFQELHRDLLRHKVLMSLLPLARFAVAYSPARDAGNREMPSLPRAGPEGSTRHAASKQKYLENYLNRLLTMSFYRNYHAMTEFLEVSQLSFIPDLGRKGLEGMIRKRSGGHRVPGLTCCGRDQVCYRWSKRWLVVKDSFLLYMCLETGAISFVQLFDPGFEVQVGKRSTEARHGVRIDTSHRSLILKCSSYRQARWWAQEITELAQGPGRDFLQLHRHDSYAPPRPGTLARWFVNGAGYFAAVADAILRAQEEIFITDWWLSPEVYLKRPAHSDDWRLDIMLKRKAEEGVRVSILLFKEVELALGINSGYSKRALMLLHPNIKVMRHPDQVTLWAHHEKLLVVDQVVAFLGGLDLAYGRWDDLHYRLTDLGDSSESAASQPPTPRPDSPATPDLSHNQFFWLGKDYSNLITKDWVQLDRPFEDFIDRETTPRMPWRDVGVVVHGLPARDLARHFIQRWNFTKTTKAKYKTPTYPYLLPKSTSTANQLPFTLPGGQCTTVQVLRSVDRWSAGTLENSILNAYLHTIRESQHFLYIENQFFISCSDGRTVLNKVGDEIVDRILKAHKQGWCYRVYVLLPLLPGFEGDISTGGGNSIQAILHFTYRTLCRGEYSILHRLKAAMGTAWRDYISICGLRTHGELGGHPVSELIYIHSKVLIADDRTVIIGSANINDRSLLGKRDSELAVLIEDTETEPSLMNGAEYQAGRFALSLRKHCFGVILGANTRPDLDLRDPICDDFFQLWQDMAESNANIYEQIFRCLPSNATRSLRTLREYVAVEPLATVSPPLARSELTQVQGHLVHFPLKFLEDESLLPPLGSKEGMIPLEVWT
Phospholipase D2 (Homo sapiens), sequence (O14939 whole entry, looked up): as above

| Compound | remaining activity |
| --- | --- |
| O=C(NCCN1CCC2(CC1)CNc1ccccc12)C1CC1c1ccccc1 (configuration not stated) | 91.2% |
| C[C@H](CN1CCC2(CC1)CNc1ccccc12)NC(=O)c1cnc2ccccc2c1 | 104% |
| Cn1c(C2CCN(CC3(N)CCCC3)CC2)nc2ccccc21 (tested in a mixture with another compound) | 118% |
| O=C(NCCN1CCC(n2c(=O)[nH]c3ccccc32)CC1)C(c1ccccc1)(c1ccccc1)c1ccccc1 | 93.2% |
| C[C@@H](CN1CCC2(CC1)CN(S(C)(=O)=O)c1ccccc12)NC(=O)c1ccc2ccccc2c1 | 115% |
| O=C1c2ccccc2C(=O)N1CCCNc1cccc(F)c1 | 119% |
| Cc1ccc(C(=O)N[C@@H](C)CN2CCC(n3c(=O)[nH]c4c(F)cccc43)CC2)cc1 | 98.2% |
| O=c1[nH]c2ccccc2n1C1CCN(CCNS(=O)(=O)c2ccccc2[N+](=O)[O-])CC1 | 108% |
| O=c1[nH]c2ccccc2n1C1CCN(CCNS(=O)(=O)c2cccc(C(F)(F)F)c2)CC1 | 61.1% |
| CC(=O)c1cccc(NC(=O)NCCN2CCC(n3c(=O)[nH]c4ccccc43)CC2)c1 | 118% |
| O=C(NCCN1CCC(C(=O)NCC2CC2)CC1)c1ccc2ccccc2c1 | 108% |
| COc1cccc(C(=O)NCCN2CCC(n3c(=O)[nH]c4ccccc43)CC2)n1 | 72.5% |
| O=c1[nH]c2ccccc2n1C1CCN(CCNS(=O)(=O)c2ccccc2C(F)(F)F)CC1 | 98% |
| O=C(NCCN1CCN(c2ncccn2)CC1)c1ccc(F)cc1 | 92.2% |
| C[C@@H](CN1CCC(n2c(=O)[nH]c3ccccc32)CC1)NC(=O)CSc1ccccc1 | 86.7% |
| O=C(C1C[C@@H]1c1ccccc1)N1CCC(n2c(=O)[nH]c3cc(Cl)ccc32)CC1 (some centres not stated) | 72.5% |
| O=C(NCCN1CCC(n2c(=O)[nH]c3ccccc32)CC1)c1ccc2c(c1)CCCC2 | 96.1% |
| O=C(CCN1CCC(n2c(=O)[nH]c3ccccc32)CC1)NCc1ccc(Cl)cc1 | 85.2% |
| C[C@@H](CN1CCC(n2c(=O)[nH]c3ccc(F)cc32)CC1)NC(=O)c1ccc(F)cc1 | 66.8% |

| Compound | remaining activity |
| --- | --- |
| C[C@@H](CN1CCC2(CNCc3ccccc32)C1)NC(=O)c1ccc2ccccc2c1 (some centres not stated) | 91% |
| C[C@@H](CN1CCC(n2c(=O)[nH]c3ccccc32)CC1)NC(=O)c1cc2ccccc2s1 | 38.6% (active) |
| C[C@@H](CN1CCC(n2c(=O)[nH]c3ccccc32)CC1)NC(=O)c1ccc(C(F)(F)F)cc1 | 76.2% |
| O=C(N[C@@H](Cc1ccccc1)CN1CCC(n2c(=O)[nH]c3ccccc32)CC1)c1ccc(F)c(F)c1 | 124% |
| Nc1ccc(C(=O)NCCN2CCC(n3c(=O)[nH]c4ccccc43)CC2)c(F)c1 | 60.4% |
| O=C(NCCN1CCC2(CC1)CNCc1ccccc12)c1ccc2ccccc2c1 | 103% |
| O=C(NCCN1CC=C(n2c(=O)[nH]c3ccccc32)CC1)C1CC1c1ccccc1 (configuration not stated) | 28.2% (active) |
| Nc1cccc(Cl)c1C(=O)NCCN1CCC(n2c(=O)[nH]c3ccccc32)CC1 | 59.2% |
| O=C1c2ccccc2C(=O)N1CCCN1CCC(n2c(=O)[nH]c3cc(Cl)ccc32)CC1 | 74.6% |
| O=C(NCCN1CCC2(CCc3ccccc32)CC1)c1ccc2ccccc2c1 | 124% |
| O=C(NCCN1CCC(n2c(=O)[nH]c3ccc(F)cc32)CC1)c1ccc(C(F)(F)F)cc1 | 61.8% |
| CN1CCC2(CCN(CCNC(=O)[C@H]3C[C@@H]3c3ccccc3)CC2)C1=O | 102% |
| O=C(C1C[C@@H]1c1ccccc1)N1CCC2(CC1)C(=O)NCN2c1ccccc1 (some centres not stated) | 84% |
| O=C(NCCN1CCC(n2c(=O)[nH]c3ccccc32)CC1)c1ccc2c(ccc3ccc4ccccc4c32)c1 | 96.7% |
| CN1CCC2(CCN(CCNC(=O)c3ccc4ccccc4c3)CC2)C1=O | 129% |
| COc1cccc(N2CCN(CCNC(=O)c3ccc(C)cc3)CC2)c1 | 97.6% |
| O=C(NCCN1CCN(c2ccccn2)CC1)c1ccc(F)cc1 | 101% |
| Cn1c(C(=O)NCCN2CCN(c3ccncc3)CC2)cc2ccccc21 | 109% |
